# “And” between values parts separate entries of the source, which are not always exact repeats. Equal entries are not always repeated. Inconclusive results are not listed. The source made the active and inactive calls. The calls were made as follows, unless noted: active = hit-call score of the fitted dose curve at least 0.9, where 1 is the maximum; inconclusive = response in the unintended direction; inactive = score below 0.9.
# Assays:
# [1] = read-out: organic anion transporter (SLCO1B1), SLCO1B1 (gene 10599); assay: CLD_SLCO1B1_48hr: CellzDirect (CLD) Gene Expression Assay for organic anion transporter (SLCO1B1) at 48 hours (AID 2283707)
# Summary of the method: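 Primary human hepatocytes from two donor preparations dosed daily for two days with multiple concentrations, 0.2% DMSO vehicle. SLCO1B1 mRNA at 48 h by quantitative nuclease protection assay, chemiluminescence; gain-of-signal fitted versus DMSO.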
# [2] = read-out: alkyl and aryl transferase (GSTA2), GSTA2 (gene 2939); assay: CLD_GSTA2_48hr: CellzDirect (CLD) Gene Expression Assay for alkyl and aryl transferase (GSTA2) at 48 hours (AID 2283708);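 also: active means mRNA induction above DMSO vehicle baseline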
# Summary of the method: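 Primary human hepatocytes dosed daily for two days (0.2% DMSO vehicle), harvested at 48 h. GSTA2 mRNA induction measured by quantitative nuclease protection assay with chemiluminescent imaging, fitted for gain of signal relative to DMSO.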
# [3] = read-out: glucuronosyltransferase (UGT1A1), UGT1A1 (gene 54658); assay: CLD_UGT1A1_48hr: CellzDirect (CLD) Gene Expression Assay for glucuronosyltransferase (UGT1A1) at 48 hours (AID 2283709);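 also: actives increase expression relative to DMSO so potency refers to induction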
# Summary of the method: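 Human primary hepatocytes dosed daily for two days (0.2% DMSO vehicle), harvested at 48 h. UGT1A1 mRNA induction measured by quantitative nuclease protection assay with chemiluminescence; gain of signal versus DMSO; cytotoxicity flagged from morphology.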
# [4] = Tanguay_ZF_120hpf_ActivityScore_legacy: (Legacy) Oregon State University Tanguay Lab 120 Hour Post-fertilization zebrafish Assay Score for Activity (AID 2283742);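 as to AC50: dechorionated Tropical 5D wild-type zebrafish embryos held singly per well; static exposure from 6 hpf until 120 hpf at 28 °C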
# Summary of the method: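 Embryos are staged, enzymatically dechorionated at 4 hpf, placed individually at 6 hpf, then held in test chemical (0.64% DMSO) at 28C until 120 hpf. Mortality and malformations are scored by brightfield, with non-mortality endpoints skipped for dead embryos.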
# [5] = STM_H9_OrnithineISnorm_perc: Stemina devTOX quickPredict H9 human embryonic stem cell (hESC)-based Assay for Ornithine (ORN) Metabolite Biomarker, Normalized (AID 2283712; active = hit-call score of the fitted dose curve at least 0.9, where 1 is the maximum; inactive = score below 0.9;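 also: ornithine released into spent medium during last day measured by mass spectrometry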)
# Summary of the method: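 Undifferentiated H9 hESCs exposed 72 h with daily media and compound renewal; final 24-h conditioned medium analysed by UPLC-HRMS. Ornithine peak area normalised to spiked C13 standard and to median 0.1% DMSO control; viability by CellTiter-Fluor.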
# [6] = STM_H9_CystineISnorm_perc: Stemina devTOX quickPredict H9 human embryonic stem cell (hESC)-based Assay for Cystine (CYSS) Metabolite Biomarker, Normalized (AID 2283713; active = hit-call score of the fitted dose curve at least 0.9, where 1 is the maximum; inactive = score below 0.9)
# Summary of the method: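 Undifferentiated H9 hESCs exposed 72 h, compound and media replaced every 24 h; final 24-h media analysed by UPLC-HRMS. Cystine normalized to C13 spike-in standard and median 0.1% DMSO control.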
# [7] = STM_H9_OrnCyssISnorm_ratio: Stemina devTOX quickPredict H9 human embryonic stem cell (hESC)-based Assay for Ornithine (ORN):Cystine (CYSS) Ratio (AID 2283714)
# Summary of the method: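 Steps: H9 hESCs in pluripotent state dosed 72h, medium plus compound renewed every 24h; conditioned medium from the final 24h deproteinized in 40% acetonitrile; ORN and CYSS quantified by UPLC-HRMS with C13 spike-ins; ratio relative to vehicle.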
# [8] = ArunA_CellTiter_hNP: Viability Assessment in the ArunA Biomedical's Oris Neural Crest (hNC) Cell Migration Assay (AID 2283753)
# Summary of the method: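 H9-derived hNP1 neuroprogenitors, 60,000/well on Matrigel, cultured 16 h, then 72 h chemical exposure in test medium. Cell titer via CellTiter Aqueous One; positive-direction fit vs DMSO.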
# [9] = system: Thyroperoxidase (TPO), gene 445522; assay: CCTE_Simmons_GUA_TPO: CCTE's Guaiacol Assay for Thyroperoxidase (TPO) Inhibition, Simmons Lab (AID 2283750)
# Summary of the method: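 Porcine thyroid microsomes (25 ug) in 200mM potassium phosphate, preincubated 30 s at 37C with compound (8 concentrations, 5 nM–87.5 uM) and 35mM guaiacol; 1mM H2O2 starts reaction. Absorbance change at 450nm over first 80 s; loss of signal versus DMSO, three replicates.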
structure (smiles),measurement,setting,value
CNC(=O)/C=C(\C)OP(=O)(OC)OC,outcome,[1],inactive
same,outcome,[2],inactive
same,outcome,[3],inactive
same,outcome,[4],inactive
O=C(O)COc1ccc(Cl)cc1Cl,outcome,[1],inactive
same,outcome,[3],inactive
same,outcome,[4],inactive
CCc1ccc(C(=O)NN(C(=O)c2cc(C)cc(C)c2)C(C)(C)C)cc1,outcome,[1],inactive
same,AC50,[3],3.53 µM (active)
same,outcome,[4],inactive
Cc1cc(C)nc(NC(=O)NS(=O)(=O)c2ccccc2C(=O)OC2COC2)n1,outcome,[3],inactive
COP(=O)(OC)OC=C(Cl)Cl,outcome,[1],inactive
same,outcome,[3],inactive
same,outcome,[4],inactive
CC1(c2ccc(Oc3ccccc3)cc2)OC(=O)N(Nc2ccccc2)C1=O (stereo unspecified),AC50,[5],4.54 µM (active)
same,AC50,[6],2.42 µM (active)
same,AC50,[7],3.15 µM (active)
same,outcome,[4],inactive
O=[N+]([O-])/N=C1\NCCN1Cc1ccc(Cl)nc1,outcome,[3],inactive
same,outcome,[4],inactive
CC(C)(C)C(O)C(Oc1ccc(Cl)cc1)n1cncn1 (stereo unspecified),AC50,[3],2.43 µM (active)
same,outcome,[5],inactive
same,AC50,[6],20.4 µM (active)
same,AC50,[7],28.3 µM (active)
same,AC50,[4],26.3 µM (active) and 43 µM (active) and 47 µM (active)
CCC(C)(C)C(=O)OC1=C(c2ccc(Cl)cc2Cl)C(=O)OC12CCCCC2,outcome,[3],inactive
same,outcome,[4],inactive
C#CCN1C(=O)COc2cc(F)c(N3C(=O)C4=C(CCCC4)C3=O)cc21,outcome,[3],inactive
same,AC50,[5],84.1 µM (active)
same,AC50,[6],79.6 µM (active)
same,AC50,[7],93 µM (active)
same,outcome,[4],inactive
CNC(=O)Oc1ccccc1OC(C)C,outcome,[3],inactive
same,outcome,[4],inactive
C[C@H]1[C@H](c2ccc(Cl)cc2)SC(=O)N1C(=O)NC1CCCCC1,outcome,[3],inactive
same,outcome,[4],inactive
COc1nn(CSP(=S)(OC)OC)c(=O)s1,outcome,[3],inactive
same,outcome,[4],inactive
CCN(CC)C(=O)SCc1ccc(Cl)cc1,AC50,[3],20 µM (active)
same,outcome,[4],inactive
CCC(C)Nc1c([N+](=O)[O-])cc(C(C)(C)C)cc1[N+](=O)[O-] (stereo unspecified),AC50,[3],2.8 µM (active)
same,outcome,[5],inactive
same,outcome,[6],inactive
same,outcome,[4],inactive
same,outcome,[8],inactive
CCCN(CCOc1c(Cl)cc(Cl)cc1Cl)C(=O)n1ccnc1,outcome,[4],inactive
N#CN,outcome,[3],inactive
same,outcome,[4],inactive
OCCOc1ccccc1,outcome,[3],inactive
same,outcome,[4],inactive
CN1CSC(=S)N(C)C1,outcome,[3],inactive
same,AC50,[4],0.0296 µM (active)
CCOCN(C(=O)CCl)c1c(C)cccc1CC,outcome,[3],inactive
same,outcome,[5],inactive
same,outcome,[6],inactive
same,AC50,[4],46 µM (active)
CNC(=O)CSP(=S)(OC)OC,outcome,[3],inactive
same,outcome,[4],inactive
same,outcome,[9],inactive
ClC1C(Cl)C(Cl)C(Cl)C(Cl)C1Cl (stereo unspecified),outcome,[3],inactive
same,outcome,[4],inactive
CC[C@H](C)[C@H]1O[C@]2(C=C[C@@H]1C)C[C@@H]1C[C@@H](C/C=C(\C)[C@@H](O[C@H]3C[C@H](OC)[C@@H](O[C@H]4C[C@H](OC)[C@@H](O)[C@H](C)O4)[C@H](C)O3)[C@@H](C)/C=C/C=C3\CO[C@@H]4[C@H](O)C(C)=C[C@@H](C(=O)O1)[C@]34O)O2 (tested in a mixture with another compound),AC50,[4],8.55 µM (active)
CCCN(CCC)c1c([N+](=O)[O-])cc(C(F)(F)F)cc1[N+](=O)[O-],AC50,[3],3.27 µM (active)
same,outcome,[4],inactive
N#Cc1c(Cl)c(Cl)c(Cl)c(C#N)c1Cl,AC50,[4],45 µM (active)
Clc1ccccc1-c1nnc(-c2ccccc2Cl)nn1,outcome,[3],inactive
same,outcome,[4],inactive
O=C(O)CCCOc1ccc(Cl)cc1Cl,outcome,[3],inactive
same,outcome,[4],inactive
CC(C)N(C(=O)COc1nnc(C(F)(F)F)s1)c1ccc(F)cc1,outcome,[3],inactive
same,outcome,[4],inactive
CNC(=O)Oc1cccc(N=CN(C)C)c1,outcome,[3],inactive
same,outcome,[4],inactive
CC1(C)C(C=C(Cl)Cl)C1C(=O)OC(C#N)c1ccc(F)c(Oc2ccccc2)c1 (stereo unspecified),outcome,[3],inactive
same,outcome,[5],inactive
same,outcome,[6],inactive
same,outcome,[4],inactive
Cc1[nH]c(=O)n(C(C)(C)C)c(=O)c1Cl,outcome,[3],inactive
same,outcome,[5],inactive
same,outcome,[6],inactive
same,outcome,[4],inactive

# Reference: PubChem BioAssay (EPA / NIEHS)
